Measurements: article PMC12864922, “TDP-43 directly inhibits mRNA accumulation in neurites through modulation of mRNA stability”
In all, about 9,900 sequences were measured (“r (bound/input frequency ratio)”: median about 0.7, highest 2% from about 6.5 on). The list comes from a sample in which the highest values are over-represented; it also holds similar and randomly drawn sequences.

B1: ENSMUSG00000042529.105|Kcnj12 (ssRNA)
RNA: GGGAGUUCUACAGUCCGACGAUCGCUUCGAUAUCCGCAUGCUAAGGUCUGUUUUCUCCCUCACGUGGGCCAGGGCCUUAAGCGAGUUGUCAUGCUUAAGGAUGAAUCAGGCUGCUUGUGACCAUGUUAACGAUUCUAAUAAAGUGUCUGGAUGUCUCUUGGGGGUGGGGCCCACUAGGGUGAAUCUGGCUUGCUCUUCUGUUUGAUGUUGUUGUACCUCAGCUGCCUCAGGGCUGGGUUUAGACACCCCUUCCCCCACCCCCACUCCGUACUCCCUGUUGUGCUUCCCUUCCUAUUUAGUCCCCUCUUGCGGUCGCACUAGUGUGGAAUUCUCGGGUGUCAAGG
B2: ENSMUSG00000090935.77|Synj2bp (ssRNA)
RNA: GGGAGUUCUACAGUCCGACGAUCGCUUCGAUAUCCGCAUGCUACUUUGUCAGCAUAGGCAGGAGUCCUUUAGGAUUUCUGCCUAUCAGUAAAAGAAGUAUGUAACCCAAGUUCUACCUUCAGUGGAUUAAAGUUUCAUUAAGUGAAAAUGGAAAGAAAGUAGAAUUACUUGGUAAGAGGCCAAAUGAGGAUACAGAGGCUGAAGAAGAUUGAAAGGAGCUAGUGUAAACAAACAAACAAACAAACAAACAAAAAACCAAACCCCAAAACAAAAACAAAAACAAAACAAAAUUGGAGAAAGCAGCUCUUGCGGUCGCACUAGUGUGGAAUUCUCGGGUGUCAAGG
B3: ENSMUSG00000090935.604|Synj2bp|54:59 (ssRNA)
RNA: GGGAGUUCUACAGUCCGACGAUCGCUUCGAUAUCCGCAUGCUACUAAUAGACACUGUUUGCUUCAGUUGUUUUUGUUUCCUUUUCCUACAGUUUUCACACACGGUGAUUUCAUUUAAUUAAUUGGACAGUCUAGCCACAGGCAACAAAUAGAAAUAGUAUUUGUAAUUAUAGUCUAUGCCAGGGACUGUCUUAAACUGAUUAGUAACACUAUGACUUACCCUGAGAUCUAAGUAUUGCUAUAAAGAGACUGAAGAGGAGAGAAUAAAGUAUUUUCCUAGGACUACAUAGUUGGUAAAAGAGAACUCUUGCGGUCGCACUAGUGUGGAAUUCUCGGGUGUCAAGG
B4: ENSMUSG00000035279.10|Ssc5d|99:105 (ssRNA)
RNA: GGGAGUUCUACAGUCCGACGAUCGCUUCGAUAUCCGCAUGCUAAUGCCUUCAAACCACCCAGAAGCCAGACCUUACACUCAGCUUCAGACCACCUCACUCAAGGGCCAACCCCUAAUCACAACCCAGAUCCUUUUGGGCCAACACACACCCCAUUACCACCAGUAAGGGUCAUGGCUUGUGAGCCACCUGCCUUGGUGGAGCUGGUAGGUGCUGUGAGGGAGGUGGGUGACCAGCUGCAGAGACUGACCUGGGUCCUGGAGCAGGACCGGCAGGAGCGCCAAGUCCUGGCACUGGGCCUAGCCCUCUUGCGGUCGCACUAGUGUGGAAUUCUCGGGUGUCAAGG

target: TDP-43 (Homo sapiens, UniProt Q13148 1-414); assay: RNA Bind-n-Seq with designed 260-mer pool; 25 mM Tris-HCl, 150 mM KCl, 3 mM MgCl2, BSA (printed 500 mg/mL), 20 units/mL SUPERase IN; pH not stated; 500 nM RNA pool, 1 h, 4 C; TDP-43 5, 50, 500 nM; high values mean tight binding; conditions: protein: recombinant; tags: SBP (GST cleaved off with PreScission; pGEX-GST-SBP)
Procedure, shortened: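 Recombinant SBP-tagged TDP-43 at 5, 50 or 500 nM was captured on streptavidin beads, then incubated 1 h at 4 °C with 500 nM of an in vitro-transcribed 260-nt 3′ UTR oligo pool in 25 mM Tris-HCl, 150 mM KCl, 3 mM MgCl2, BSA and SUPERase IN. Bound RNA was washed, eluted with biotin, reverse transcribed, PCR-amplified and sequenced. Binding is R, each oligo's mapped-read-normalized abundance in the bound sample divided by its abundance in input. Duplicates used two independent protein batches.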

Chain of TDP-43 (Q13148 whole entry): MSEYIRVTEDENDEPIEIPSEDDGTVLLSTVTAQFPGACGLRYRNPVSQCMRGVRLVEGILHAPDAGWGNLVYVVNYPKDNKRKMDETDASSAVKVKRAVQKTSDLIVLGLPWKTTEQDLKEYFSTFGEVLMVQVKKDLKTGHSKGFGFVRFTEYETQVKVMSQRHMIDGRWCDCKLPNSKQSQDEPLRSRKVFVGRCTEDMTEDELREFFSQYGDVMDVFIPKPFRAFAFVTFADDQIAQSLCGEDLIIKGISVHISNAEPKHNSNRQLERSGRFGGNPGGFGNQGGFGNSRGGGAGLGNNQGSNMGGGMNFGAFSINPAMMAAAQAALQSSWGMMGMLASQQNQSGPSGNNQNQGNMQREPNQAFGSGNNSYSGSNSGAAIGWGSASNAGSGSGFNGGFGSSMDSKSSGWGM

Binder	binding signal
B1	3.16 R (bound/input frequency ratio)
B2	0.858 R (bound/input frequency ratio)
B3	0.0675 R (bound/input frequency ratio)
B4	1.24 R (bound/input frequency ratio)
